# High-throughput results deposited in PubChem BioAssay by National Center for Advancing Translational Sciences (NCATS).
# Only some compounds are listed: those with a hit (about 19% of all), similar ones and a draw of the others.
# TDP1 cell noCPT: qHTS for Inhibitors of human tyrosyl-DNA phosphodiesterase 1 (TDP1): qHTS in cells in absence of CPT; DT40 Tdp1-/- hTDP1 cells, no CPT, ATP luminescence, 48 h; Potency, µM (series often up to 46.2 µM), usual class: inhibitors; 15% of 420,000 active; AID 686978, 2013; further: nearly all actives have a fitted effect of over 55% in size
#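 Chicken DT40 Tdp1-/- cells stably complemented with human TDP1 were seeded at 400 cells/well with DMSO in place of 20 nM camptothecin. After compound pinning, cells grew at least 48 hr at 37 °C; viability read by CellTiter-Glo luminescence.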
# DT40 TDP1 CPT: DT40-hTDP1 cell growth loss with CPT. chicken DT40 Tdp1-/-;hTDP1 cells + 20 nM CPT, ATP luminescence, 48 h. 12% of 420,000 active. AID 686979. Potency, µM (series often up to 46.2 µM), hits mostly inhibitors; further: nearly all actives have a fitted effect of over 55% in size
#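 Chicken DT40 Tdp1-/- cells complemented with human TDP1, 400 cells/well, exposed to compounds plus 20 nM camptothecin for at least 48 h at 37 C; viability read as ATP content by CellTiter-Glo luminescence.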
# ELG1 DNA repair: inhibitors of ELG1-dependent DNA repair in HEK293T cells; 2.3% of 330,000 active; HEK293T ELG1-luciferase reporter, luminescence, 16 h; DNA damage induced by 5-fluorouridine; AID 504467; Potency, µM (highest dose often 46.1 µM), hits mostly inhibitors; further: nearly all actives have a fitted effect of over 55% in size
#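 Cells (2,000 per well) received 5-fluorouridine plus test compound or DMSO and were incubated 16 hr at 37 °C, 5% CO2. Luciferase activity was read by luminescence 30 min after ONE-Glo addition; signal suppression marked inhibition of damage-induced ELG1 function.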
# HT1080NT lethal: kills 2HG-producing HT-1080-NT fibrosarcoma cells | HT-1080-NT fibrosarcoma viability, CellTiter-Glo ATP luminescence, 48 h | Potency, µM (doses to about 46.1 µM), actives largely listed as cytotoxic | 1.6% of 360,000 active;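 further: NT is the 2HG producing partner of a matched IDH1 knockdown line; nearly all actives have a fitted effect of over 55% in size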
#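 HT-1080-NT fibrosarcoma cells (2HG-overproducing), 750 cells/well in RPMI with 5% FBS, dosed after 2 h and incubated 48 h at 37C. CellTiter-Glo luminescence normalized to DMSO and no-cell wells; concentration-response curves fitted and classed.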
# HT1080 IDH1KD tx: kills HT-1080 cells with IDH1 knockdown. HT-1080 IDH1 knockdown viability, ATP luminescence, 48 h. 2% of 360,000 active. AID 686971. Potency, µM (doses to about 46.1 µM), hits mostly cytotoxic
#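 After a 2 h attachment period, IDH1KD HT-1080 cells took pin-transferred compound for 48 h at 37 °C; ATP-based luminescence after 10 min room-temperature reagent incubation reported viability.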
# IL1B secr inh: inhibitors of inflammasome signaling (IL-1 beta secretion). THP-1 LPS/ATP IL-1B secretion, AlphaLISA, 16 h; stronger effect = lower value. activity change, % at 57.5 µM. 4.7% of 360,000 active. AID 743279; in the data active means activity change below about -50%; inconclusive means mostly about -30% to -49%
#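 THP-1 cells pretreated 1 hr with compounds (up to 57.5 uM final), then stimulated with LPS (250 ng/mL final) plus ATP (1.25 mM final); secreted IL-1B measured by AlphaLISA after 16 hr, decreased signal indicating inhibition.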
# Hits are given with their value; - = inactive; ? = inconclusive; . = no result shown; [ ] = dose if it differs, or a comment. Unless noted, the call rests on the fitted dose curve; in most records, active means well fitted curve in the direction sought with a large enough effect; inconclusive means small, poorly fitted or top-dose-only effect, or another doubt; inactive means no such curve, though single readings can be large; an effect the other way counts as inactive or inconclusive.
SMILES,TDP1 cell noCPT,DT40 TDP1 CPT,ELG1 DNA repair,HT1080NT lethal,HT1080 IDH1KD tx,IL1B secr inh
COc1ccc(-c2nnc3sc(-c4cccs4)nn23)cc1OC,11.2µM,10µM,-,-,-,-52.4
Cc1cc(=O)c2c(O)c3c(O)cc(O)c4c5c(O)cc(O)c6c(O)c7c(=O)cc(C)c8c1c2c(c34)c(c65)c78,8.2µM,16µM,.,.,.,.
CCOC(=O)c1c(NC(=O)CSc2nc3nc(C)cc(C)n3n2)sc(CC)c1C,?,12µM,-,-,-,-
O=c1c2ccccc2nc(/C=C/c2cc(Br)ccc2O)n1CCO,14.6µM,?,.,-,-,-97.7
CCN(CC)S(=O)(=O)c1ccc2c(c1)N(CC(=O)Nc1ccc(NC(C)=O)cc1)C(=O)CO2,-,-,-,-,-,-
O=S(=O)(O)c1cc(Cl)cc(N=Nc2ccc(O)cc2O)c1O,?,-,.,-,-,-
COc1ccc(NC(=O)N2CCC3(CC2)CCN(C(=O)c2ccco2)CC3)cc1,-,-,.,.,.,.
Nc1cc(S(=O)(=O)N2CCOCC2)ccc1N1CCCCC1,?,23.1µM,-,-,-,-
O=C(/C=C/c1ccccc1)N(Cc1cccc(Cl)c1)C1CCS(=O)(=O)C1 (stereo unspecified),?,?,-,-,-,-
CC(C)(C)C1CCc2onc(C(=O)NC3CCCC3)c2C1 (stereo unspecified),?,?,-,?,-,-
Oc1ccccc1C1CC(c2cccs2)=NC(c2cccc(Br)c2)N1 (stereo unspecified),20.6µM,14.6µM,?,?,?,-
O=C1[C@H]2[C@@H](c3ccc(C(F)(F)F)cc3)N[C@]3(CCCN(Cc4ccccc4)C3=O)[C@H]2C(=O)N1Cc1ccccc1,23µM,23µM,.,-,?,-
CNC(=O)NC(=O)CSc1nnc(-c2ccco2)n1Cc1ccccc1,-,-,-,-,-,-
COc1cc(C(=O)NNC(=S)NC(=O)c2ccccc2C)cc(OC)c1OC,?,16.4µM,-,-,?,-
COC(=O)CCNC(=O)Cc1c(C)n(C(=O)c2ccc(Cl)cc2)c2ccc(OC)cc12,?,?,-,-,-,-
CC(=O)N1CCC(C(=O)Nc2ccc(S(=O)(=O)NCCc3ccccc3)cc2)CC1,-,-,-,-,-,-
C=CCOc1ccccc1CN(C(=O)CCl)c1ccc2c(c1)OCO2,10µM,18µM,-,3.7µM,2.6µM,-106
COCCCN1C(=O)C(CC(=O)NC2CCCC2)CC(C(=O)N2CCOCC2)=C1C (stereo unspecified),?,-,.,-,-,-
O=C1c2ccccc2C(=O)N1N(c1ccccc1)c1ccccc1,-,-,.,-,-,-
O=C(O)CCC(=O)C(=O)O (tested in a mixture with another compound),-,-,.,.,.,.
Cc1ccc(-n2c(CCc3ccccc3)nnc2SCC(=O)NCc2ccccc2)cc1C,23.1µM,?,?,-,-,-57.1
O=C(Cc1csc(-c2ccccc2)n1)NCc1ccco1,-,-,?,-,-,-
N=c1n(CC(=O)c2ccc([N+](=O)[O-])cc2)c2ccccc2n1Cc1ccc(Cl)cc1,5.2µM,2.9µM,?,-,-,-
CCCCOc1cccc(C2/C(=C(\O)c3ccc4c(c3)OCCO4)C(=O)C(=O)N2CCN2CCOCC2)c1 (stereo unspecified),?,?,-,-,-,-
COc1ccc(C(CNc2ncnc3sc(C)c(C)c23)N(C)C)cc1 (stereo unspecified),23µM,?,-,-,-,-
